This is an account of results in PubChem BioAssay AID652053 (Broad Institute, 2013).

Among all 1,300 compounds or so, about 930 (72%) were called active.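 The calls were made as follows: active = fitted curve reaches 40% activation signal increase at or below the top valid tested concentration in every replicate test; inconclusive = replicate tests disagree in their calls; inactive = all replicate tests inactive, including effects opposite the expected signal rise.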 So high a share suggests a set chosen from earlier hits. These entries were drawn from the full list. Where a call stands in place of a potency, no number is given. Potency and affinity values are given separately.

The assay is described as follows: miR-122 inhibitors in Huh7 reporter cells, dose response, cell-based, Huh7 psiCHECK-miR122, Renilla luciferase, cherry-pick (AID 652053). To be noted: 48 h; series mostly up to 35 µM.
As for `CCC(C)(C)n1nnnc1C(c1ccc(C)cc1)N1CCC(C)CC1` (stereo not given), the call was inactive.

`C[C@@H]1CN([C@H](C)CO)C(=O)Cc2cc(NC(=O)Nc3cccc4ccccc34)ccc2O[C@H]1CN(C)C(=O)Nc1cccc2ccccc12`: the outcome was inactive. `C[C@H](CO)N1C[C@H](C)[C@H](CN(C)C(=O)Nc2cccc3ccccc23)Oc2ccc(NC(=O)Nc3ccc(C(F)(F)F)cc3)cc2CC1=O`: the compound was classed as inactive.

Turning to `C[C@H](CO)N1C[C@H](C)[C@H](CN(C)C(=O)Nc2cccc3ccccc23)Oc2ccc(NC(=O)Nc3cccc4ccccc34)cc2CC1=O`, the outcome was inactive. The entry for `C[C@@H]1CN([C@@H](C)CO)C(=O)Cc2cc(NC(=O)Nc3ccc(C(F)(F)F)cc3)ccc2O[C@H]1CN(C)C(=O)Nc1cccc2ccccc12` is “inactive”; for `C[C@H]1CN([C@@H](C)CO)C(=O)Cc2cc(NC(=O)Nc3ccc(C(F)(F)F)cc3)ccc2O[C@@H]1CN(C)C(=O)Nc1cccc2ccccc12` it is “inactive”; for `CN(C)S(=O)(=O)c1ccc2c(c1)nc(CCC(=O)NCC1CCCCC1)n2C` it is “inactive”. For the compound `O=C(COc1ccc2c(c1)C(=O)CC1(CCCCC1)O2)NCc1ccccc1`, the compound was called inactive. As for `CC1(C)N([O-])C(c2cccs2)=C[N+]1=O`, the outcome was inactive.

For the compound `C[C@H]1CN([C@@H](C)CO)C(=O)Cc2cc(NC(=O)Nc3cccc4ccccc34)ccc2O[C@H]1CN(C)C(=O)NC1CCCCC1`, the result was inactive.

For the compound `C[C@@H]1CN([C@H](C)CO)S(=O)(=O)c2ccc(-c3ccccc3)cc2O[C@H]1CN(C)C(=O)C1CCCCC1`, the outcome was inactive. Take `C[C@@H]1CN([C@H](C)CO)S(=O)(=O)c2ccc(C3=CCCCC3)cc2O[C@@H]1CN(C)Cc1ccccc1`: the compound was called inactive. Turning to `COC(=O)C[C@H]1CC[C@@H]2[C@H](COc3ccc(NS(=O)(=O)c4ccc(C)cc4)cc3C(=O)N2C)O1`, the compound was called inactive. As for `O=C(c1ccccc1F)N1C[C@H]2[C@@H](c3ccccc31)[C@H](CO)N2C(=O)c1ccc(F)cc1`, the call was inactive. Take `O=C(c1ccccc1F)N1C[C@H]2[C@@H](c3ccccc31)[C@H](CO)N2C(=O)c1cccnc1`: the compound was classed as inactive. Regarding `O=C(c1ccccc1F)N1C[C@@H]2[C@H](c3ccccc31)[C@@H](CO)N2C(=O)c1ccc(F)cc1`, the compound was called inactive. With `COc1ccc(N2C(=O)c3cccc4c(N(C)CCO)ccc(c34)C2=O)cc1`, the result was inactive. The entry for `O=C(C[C@H]1CC[C@H]2[C@@H](COC[C@H](O)CN2C(=O)Nc2cccc(F)c2)O1)NCc1ccccc1F` is “inactive”. The same measure for `C[C@H](CO)N1C[C@H](C)[C@@H](CN(C)Cc2ccc(C(=O)O)cc2)Oc2c(NC(=O)C3CCOCC3)cccc2C1=O`: “inactive”; for `C[C@H](CO)N1C[C@H](C)[C@@H](CN(C)C(=O)Nc2cccc3ccccc23)Oc2c(NC(=O)C3CCOCC3)cccc2C1=O`: “inactive”.
